Screening data: PubChem BioAssay, Broad Institute
AF4-AF9 inh = inhibitors of human MLL-AF4/AF9 interaction. AlphaScreen, biotin-AF4 peptide binding to FLAG-AF9. 0.47% of 350,000 active. inhibition, % at 10 µM;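 active means every replicate reaching a set inhibition limit, whatever the replicate mean, cut at about 25% in these data; inconclusive means mean inhibition reaches that limit but some replicates miss it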
ERAP1 inh = inhibitors of human ERAP1 aminopeptidase | Q9NZ08 | recombinant ERAP1, Leu-AMC fluorescence, 60 min | inhibition, % at 10.7 µM | 0.15% of 340,000 active | AID 652197;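 active means mean replicate inhibition of at least 30%, or all replicates individually reaching that 30% level; inactive means mean below 30% and not every replicate reaching it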
FGF22 binding = FGF22 (human) thermal shift binding. activity (Tm shift, normalised), % at 9.99 µM. Q9HCT0. AID 651658. 1.5% of 340,000 active. recombinant FGF22 thermal shift, SYPRO orange fluorescence; percent of sucrose octasulfate shift, DMSO zero;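 active means mean Tm shift, scaled 0 neutral to 100 positive control, at about 1.3% or above, every replicate too, limit read from the data; inconclusive means no clear call, values can overlap the other calls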
Target sequence (Q9HCT0 whole entry, looked up): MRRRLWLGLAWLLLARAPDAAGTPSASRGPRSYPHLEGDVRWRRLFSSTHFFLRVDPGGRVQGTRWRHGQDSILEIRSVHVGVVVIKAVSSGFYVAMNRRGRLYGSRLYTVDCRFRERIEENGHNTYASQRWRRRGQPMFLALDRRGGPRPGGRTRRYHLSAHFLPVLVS
DENV2 CPE = protects cells from dengue virus 2 cytopathic effect; 1.7% of 350,000 active; CPE inhibition, % at 9.99 µM; DENV2-infected cells, cytopathic effect rescue, plate reader; in the data active means CPE inhibition above about 20%, passing the limit was not always enough; inconclusive means no clear call, values can overlap the other calls; tested in BHK-21 cells
RAD52 inh = RAD52 (human) annealing inhibition | P43351 | recombinant RAD52 DNA annealing, FRET fluorescence | inhibition, % at 18.7 µM | 0.46% of 360,000 active;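 active means every replicate showing at least 50% inhibition; inconclusive means mean inhibition at least 50% but not in every replicate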
Target sequence (P43351 whole entry, looked up): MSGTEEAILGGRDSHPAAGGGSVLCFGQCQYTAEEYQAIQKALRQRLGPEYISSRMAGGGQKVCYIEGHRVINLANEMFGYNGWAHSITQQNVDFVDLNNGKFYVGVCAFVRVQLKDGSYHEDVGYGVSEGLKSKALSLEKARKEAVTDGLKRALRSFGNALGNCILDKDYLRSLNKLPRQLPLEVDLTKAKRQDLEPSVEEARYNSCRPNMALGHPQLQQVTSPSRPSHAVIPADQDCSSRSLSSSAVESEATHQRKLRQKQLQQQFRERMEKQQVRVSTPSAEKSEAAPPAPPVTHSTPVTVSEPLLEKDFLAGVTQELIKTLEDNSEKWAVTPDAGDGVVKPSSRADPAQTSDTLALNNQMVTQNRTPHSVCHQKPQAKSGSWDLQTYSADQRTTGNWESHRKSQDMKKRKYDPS
Hits are given with their value; – = inactive; ? = inconclusive; · = not tested or not shown. An excerpt weighted towards active compounds, which were near 4% of everything screened.

SMILES	AF4-AF9 inh	ERAP1 inh	FGF22 binding	DENV2 CPE	RAD52 inh
C[C@H]1CN([C@@H](C)CO)C(=O)Cc2cc(NC(=O)Nc3cccc4ccccc34)ccc2O[C@H]1CN(C)Cc1ccc(C(F)(F)F)cc1	–	–	–	33	–
COc1ccc2c3c([nH]c2c1)[C@@H](CO)N(S(C)(=O)=O)CC31CN(C(=O)c2ccccc2)C1	–	·	–	23	·
COc1ccc(C[C@H]2CCc3cnnn3COC[C@@H](Cc3ccccc3)NC2=O)cc1	–	–	–	–	–
CCC(C)C(CO)NCCCn1cnc(C(=O)Nc2ccc(C)c(C)c2)n1 (centres undefined)	–	·	–	59.4	–
CO[C@@H]1CN(C)C(=O)c2ccc(NS(C)(=O)=O)cc2OC[C@H](C)N(Cc2cccnc2)C[C@H]1C	–	–	–	–	–
O=S(=O)(c1cccc2cccnc12)N1CCN(Cc2ccc(OCCO)cc2)CC1	–	–	–	41	–
Cc1ccccc1S(=O)(=O)N1CC(=O)N2[C@H](C1)[C@@H](c1ccc(C#Cc3ccccc3)cc1)[C@@H]2CO	–	–	·	–	–
O=C(CN1CCOCC1)N[C@@H]1CC[C@H](CCn2cc(C3CCCCC3)nn2)O[C@H]1CO	–	–	–	–	–
COc1ccc2c3c([nH]c2c1)[C@H](CO)N(C(=O)c1ccccc1)CC31CN(S(=O)(=O)c2cccs2)C1	–	·	–	82	·
COc1ccc(S(=O)(=O)N(C)C[C@H]2Oc3ccc(N(C)C)cc3CC(=O)N([C@H](C)CO)C[C@H]2C)cc1	–	–	–	–	–
O=C(c1ccccn1)N1CC(=O)N2[C@H](CO)[C@H](c3ccc(C#Cc4ccccc4)cc3)[C@@H]2C1	–	–	·	–	–
CCN1C(=O)S/C(=C/c2ccc(Oc3ccc([N+](=O)[O-])cn3)c(OC)c2)C1=O	–	–	43	–	–
COCC(=O)N1C[C@H](C)[C@@H](OC)CN(C)C(=O)c2ccc(NC(=O)c3ccc(F)cc3)cc2OC[C@H]1C	–	–	–	–	–
CC(C(=O)Nc1ccc(S(=O)(=O)N2CCCC2)cc1)N(C)CC(=O)Nc1cccc(F)c1 (centres undefined)	–	–	–	–	–
CCCC#Cc1cnc2c(c1)C(=O)N([C@@H](C)CO)C[C@H](C)[C@H](CN(C)Cc1ccc(C(=O)O)cc1)O2	–	–	–	–	–
CSc1ccccc1C(=O)C1CCCN(Cc2cnn(-c3ccccc3)c2)C1 (centres undefined)	–	–	43.3	–	–
CC(C)CC#Cc1ccc([C@H]2[C@@H](CO)N3CCCCN(C(=O)Nc4ccccc4)C[C@@H]23)cc1	–	·	·	·	·
O=C1C=CC2(O[C@H](c3ccccc3)[C@@H](c3ccccc3)O2)[C@H](Sc2ccccc2O)C1	–	33	–	–	–
COc1ccc2c3c([nH]c2c1)[C@H](CO)N(C(=O)NC(C)C)CC31CN(C(=O)NC2CCCC2)C1	–	·	–	–	·
COc1ccc(-c2[nH]ncc2CN(C)Cc2cccnc2)c(OC)c1	–	–	43	–	–
Cc1ccc(S(=O)(=O)CCC(=O)NCc2ccccc2)cc1	–	–	–	22.3	–
COc1ccc(NC(=O)c2ccc(Oc3ncccn3)cc2)cc1	–	–	44	–	–
COc1ccc(-c2ccnc3ncnn23)cc1	–	–	42.9	–	–
COC(=O)CCC(=O)OC1(C)C(=O)C2=CN(Cc3ccc(OC)cc3)C(c3ccc(OC)cc3)=CC2=C(Br)C1=O (centres undefined)	·	–	–	23	–
NC(N)=NN=Cc1ccnc2ccccc12	–	–	–	–	–
SMILES	AF4-AF9 inh	ERAP1 inh	FGF22 binding	DENV2 CPE	RAD52 inh
O=C1NC(Cc2ccc(Cl)cc2)COCc2cnnn2CCC1c1ccccc1 (centres undefined)	–	–	–	–	–
O=C(CCOc1ccccc1)Nc1ccnn1C1CCN(Cc2ccc(CO)o2)CC1	–	–	2.5	–	–
COc1ccc(CCN2C(=O)CSCC2(C)C(=O)Nc2ccc3c(c2)OCCO3)cc1OC (centres undefined)	·	–	–	20.6	–
COc1ccc(CC(=O)NNC(=O)COc2ccc(C)cc2)cc1S(=O)(=O)N1CCOCC1	–	–	–	40	–
C[C@@H](NC(=O)C[C@@H]1C=C[C@H](NC(=O)C2CCC2)[C@@H](CO)O1)c1ccccc1	–	–	–	24	–
Cc1noc(C)c1NC(=O)Nc1ccc2c(c1)C(=O)N([C@@H](C)CO)C[C@@H](C)[C@@H](CN(C)Cc1ccc(Cl)c(Cl)c1)OCCCC[C@@H](C)O2	–	–	–	30	–
O=C1NC(c2ccccc2)=CC(c2ccccc2)N1 (centres undefined)	–	–	44.1	–	–
CC(C)(C)NCC(O)COc1ccccc1C1CCCC1 (centres undefined)	–	–	–	–	–
O=C(Cc1cccnc1)N1CC(=O)N2[C@H](CO)[C@H](c3ccc(/C=C/c4ccccc4)cc3)[C@@H]2C1	·	·	–	–	–
O=C(NC(=S)Nc1ccc(S(=O)(=O)Nc2ccccc2)cc1)C1CC1	–	–	43	·	–
CCNC(=O)Nc1ccc2c(c1)C(=O)N(C)[C@@H]1CC[C@@H](CC(=O)NCc3ccc(F)cc3)O[C@H]1CO2	–	–	–	–	–
NS(=O)(=O)c1ccc(NCC2COc3ccccc3O2)c([N+](=O)[O-])c1 (centres undefined)	–	–	42.9	–	–
CCCCCCC[C@H](N)[C@H](O)C(=O)N(C)[C@@H](CCS(C)=O)C(=O)N[C@@H](Cc1ccc(O)cc1)C(=O)N[C@@H](Cc1ccc(O)cc1)C(=O)O (some centres undefined)	–	50	–	–	–
CCCCC(CC)C1OCC(C[N+]2(C)CCOCC2)O1 (centres undefined)	–	83.1	–	–	–
O=C(c1cc2ncccn2n1)N1CCc2c([nH]c3ccccc23)C1c1ccccc1F (centres undefined)	–	–	–	–	–
CN(NS(=O)(=O)c1ccc(Cl)cc1)c1nc(C(F)(F)F)nc2ccccc12	–	–	44	–	–
OC[C@H]1[C@@H](c2ccc(-c3cccc(F)c3)cc2)[C@H]2CN(Cc3cncnc3)CCCCN21	–	–	–	?	–
COc1ccc2c3c(n(C)c2c1)[C@@H](CO)N(CC1CCOCC1)CC31CCN(C(C)=O)CC1	–	–	–	–	–
COc1ccc(S(=O)(=O)N2CCC(C(=O)N[C@H](C(=O)NCc3ccccc3)C(C)C)CC2)cc1	–	–	44	47	–
COc1ccc(S(=O)(=O)N[C@H]2CC[C@@H](CC(=O)NCCc3ccncc3)O[C@@H]2CO)cc1	–	–	–	–	–
O=C(O)c1ccc2c(c1)C1C=CCC1C(c1ccncc1)N2 (centres undefined)	–	·	–	–	–
COc1cccc(-c2ccc3c(c2)[C@@H]2[C@@H](CCN2C(=O)C2CCCC2)[C@H](CO)N3)c1	32	–	·	–	–
CCOc1ccc(CC(=O)N/N=C(\C)c2cccnc2)cc1OCC	–	–	–	78.4	–
